# Measurements reported in ChEMBL document CHEMBL1157539, “Thousands of chemical starting points for antimalarial lead identification” (Nature, 2010).
# What was measured:
# Assay type in all cases: functional
# [1] = tested on: Plasmodium falciparum; test: GSK_TCMDC: Inhibition of Plasmodium falciparum 3D7 in whole red blood cells, using parasite LDH activity as an index of growth. Test compounds present at 2uM
# [2] = tested on: Plasmodium falciparum; test: GSK_TCMDC: Inhibition of Plasmodium falciparum Dd2 in whole red blood cells, using parasite LDH activity as an index of growth. Test compounds present at 2uM
# [3] = tested on: HepG2; test: GSK_TCMDC: Percent inhibition of human HepG2 cell line. Test compounds present at 10uM.
SMILES,Inhibition [1] [%],Inhibition [2] [%],Inhibition [3] [%]
CN(C)c1nc2cc(-n3cnc4cc(-c5ccc(Cl)cc5)sc4c3=O)ccc2n1CCCN1CCCCC1.O=C(O)C(F)(F)F,97,23,55
COc1ccc(-c2cnc3ccc(NCCCO)nn23)cc1OC,98,90,9
Nc1nccc2ccc(Oc3ccncc3)cc12,91,81,0
Cc1ccc(C(=O)N2CCN(Cc3nccs3)CC2)cc1,86,0,0
Cc1c(Cn2nc(Cl)c(N3CCNCC3)cc2=O)cccc1NC(=O)Nc1ccc(-c2ccccc2)cc1.O=C(O)C(F)(F)F,80,29,96
O=C(Nc1ccc2c(c1)CCNCC2)Nc1ccc2ccccc2c1.O=C(O)C(F)(F)F,84,23,0
O=C(O)C(F)(F)F.c1cc(CN2CCN(c3ccncc3)CC2)cc(-c2cccc(-c3nc4ccccc4[nH]3)c2)c1,100,98,35
COc1cc2nc(NCC3CCN(c4nc(N)c5cc(OC)c(OC)cc5n4)CC3)nc(N)c2cc1OC,92,73,12
CCOC(=O)C(=O)N1c2ccc(OCC)cc2-c2c(ssc2=S)C1(C)C,99,100,5
O=C(Nc1cccc(CN2CCCN(Cc3ccc(O)cc3)CC2)c1)c1cc2ccccc2s1.O=C(O)C(F)(F)F,100,90,27
C=C1C(C(=O)OCC)=CN(CC)c2cc(O[C@@H]3CCN(C(=O)OC(C)(C)C)C3)ccc21,97,94,13
Cl.O=C(NC1CCC(N2CCN(c3cccc4[nH]ccc34)CC2)CC1)c1cc2cccnc2[nH]1 (stereo not given),99,85,9
Cc1cccc2nc(-c3ccc(-c4ccc(CN5CCC(N)C5)cc4)s3)[nH]c12.O=C(O)C(F)(F)F (stereo not given),100,98,21
CC(C)C[C@H](Nc1ccnc(NCC2CCCCC2)n1)C(=O)NCCOc1ccccc1.O=C(O)C(F)(F)F,89,73,37
COc1ccc(C2CCN(CCCCNC(=O)c3ccc(NC(=O)c4ccc(Cl)cc4)cc3)CC2)c(C)c1.Cl,98,35,22
O=C(/C=C/c1ccc(-c2nc3ccc(Cl)cc3[nH]2)cc1)NCc1cccc(F)c1,99,68,1
Cl.O=C(Nc1ccc(C2=NC3CCCCC3N2)cc1)Nc1ccc(C2=NC3CCCCC3N2)cc1 (stereo not given),88,76,7
COc1ccc(-c2ccc(NC(=O)c3ccc(C#N)cc3)cc2)cc1CN(C)CCN(C)C.O=C(O)C(F)(F)F,96,58,28
COc1cccc2cc(C(=O)N[C@@H](CC(C)C)C(=O)N[C@H](C=NNC(=O)OC(C)(C)C)CC(C)C)oc12,88,57,8
CC(Cc1ccc(NC(=O)c2ccc(CC(C)NCc3ccc(Cl)cc3)cc2)cc1)NCCc1cccc(Cl)c1 (stereo not given),100,75,95

SMILES,Inhibition [1] [%],Inhibition [2] [%],Inhibition [3] [%]
CC(C)C(=O)NC(Nc1ccc([N+](=O)[O-])cc1)C(Cl)(Cl)Cl (stereo not given),97,84,7
Cc1c(C(=O)C2CC2CN2CCC(N3CCCCC3)CC2)sc2ccccc12 (stereo not given),94,19,35
O=C(Nc1cc(Cl)ccc1Cl)N[C@H]1CCN(CCCCCNC(=O)C2CC2c2ccc(Cl)c(Cl)c2)C1 (stereo not given in full),97,1,49
O=C(Nc1ccc(-c2nc3cc4ccccc4cc3[nH]2)cc1)c1cccc(Br)c1,100,89,50
CC(=O)Oc1c(C(=O)C2CCC(C(C)(C)C)CC2)c(OC(C)=O)c2ccccc2c1OC(C)=O (stereo not given),96,96,9
Cc1cc(F)ccc1C1CCN(CCCCNC(=O)c2ccc(NC(=O)c3ccc(Cl)cc3)cc2)CC1,100,79,19
O=C(NC1CCN(CCN2CCC(c3ccccc3C(F)(F)F)CC2)CC1)c1ccc(-c2ccc(Cl)cc2)cc1,100,68,39
CS(=O)(=O)CCNCc1ccc(-c2ccc3ncnc(Nc4ccc(OCc5ccccc5)c(Cl)c4)c3c2)o1.Cl [GW574783B],100,76,4
COc1ccc(CC(=O)NC(CCCN2CCC(c3ccccc3)CC2)c2ccc(Cl)c(Cl)c2)cc1OC (stereo not given),82,57,28
Nc1nc2c(ncn2COC(COCc2ccccc2)COCc2ccccc2)c(=O)[nH]1.Nc1nc2ncn(COC(COCc3ccccc3)COCc3ccccc3)c2c(=O)[nH]1,86,57,18
Cl.O=c1cc(NCCCNCc2cc3c(Cl)cccc3s2)[nH]c2ccccc12,100,57,6
CN1CCCC1CCOc1ccc2c(c1)N(C(=O)Nc1cc(Br)cc(C(F)(F)F)c1)CC2.O=C(O)C(F)(F)F (stereo not given),100,97,13
Cl.N=C(NCCCCC1CCCCC1)c1cccc(C(=N)NCCCCC2CCCCC2)n1,100,19,99
Cc1noc(C)c1-c1cccc(CNCc2cccc(-c3cccc(-c4nc5cc(F)ccc5[nH]4)c3)c2)c1.O=C(O)C(F)(F)F,100,73,18
COc1ccc(-c2cccc(NC(=O)c3ccc(C#N)cc3)c2)cc1CN1CCCC1.O=C(O)C(F)(F)F,98,15,30
Cc1ccc(O)cc1Nc1ccnc2ccc(-c3cccc(CNCCN(C)C)c3)cc12,100,46,0
Cc1cnc(Nc2cccc(CCN3CCOCC3)c2)nc1NC(C)C.Cl,97,76,53
N=C(N)NN=CC(=O)Nc1ccc(Cl)c(C(F)(F)F)c1,100,0,0
CC1(C)C(=O)Nc2ccccc2N1C(=O)CN1CCN(c2ccccc2O)CC1,92,72,7
CC[C@H](C)CNC(=O)c1cccc(-c2ccc(CN3CCC(N4CCCC4)CC3)cc2)n1.O=C(O)C(F)(F)F,100,82,41

SMILES,Inhibition [1] [%],Inhibition [2] [%],Inhibition [3] [%]
CCOCc1cnc(C)nc1NCC(=O)c1c(C)[nH]c2cc(C)ccc12.I,89,76,8
Cc1nnc(NC(=O)c2cn(-c3ccccc3)nc2-c2ccccc2C)o1,93,87,37
Cc1ccccc1Cc1cccc(/N=C(\N)Nc2ccc(Cl)cc2)n1,91,56,48
CC12CCC(C(=O)N(CC(O)Cn3c4ccc(Cl)cc4c4cc(Cl)ccc43)C1=O)C2(C)C (stereo not given),100,99,0
Cn1cnc(CCNC(=O)c2cccc(-c3cccc(-c4nc5cc(C(F)(F)F)ccc5[nH]4)c3)c2)c1,100,45,37
COCCN1CCC(N(Cc2ccc(-c3ccc(C(F)(F)F)cc3)cc2)C(=O)Cn2c(CCc3cccc(F)c3F)cc(=O)c3c2CCC3)CC1.O=C(O)C(O)C(O)C(=O)O,85,48,31
CCNc1cc(C(=O)N[C@@H](Cc2ccc(F)c(F)c2)[C@H](O)CNCc2cccc(OC)c2)cc(N2CCCCS2(=O)=O)c1.Cl,99,85,4
Cc1sc(NC(=O)c2ccc([N+](=O)[O-])cc2Cl)c(C(N)=O)c1C,94,2,2
Fc1cccc(COc2ccc(Nc3ncnc4sc(C#CCNC5CCCC5)cc34)cc2Cl)c1,100,78,3
CN(C)c1cc(NN=Cc2cc(Cl)ccc2O)nc(N(C)C)n1,98,98,3
O=C(Nc1ccc(C(F)(F)F)cc1)NC1CCN(c2ccnc3cc(Cl)ccc23)C1.O=C(O)C(F)(F)F (stereo not given),100,99,20
O=C(Nc1cccc(-c2ccc(-c3nc4cc(F)ccc4[nH]3)cc2)c1)c1csnn1,94,31,22
CC(C)CC1(C(=O)OC(C)(C)C)CC(C(=O)OC(C)(C)C)C(c2cccs2)N1C(=O)c1ccc(C(C)(C)C)cc1 (stereo not given),100,100,21
Cc1cccc2nc(-c3cccc(-c4ccc(C(=O)NCCc5ccc(O)c(=O)[nH]5)cc4)c3)[nH]c12,85,30,20
COc1ccc(Nc2nccc(-c3ccc4ccnc(NCCCCN)c4c3)n2)cc1,95,47,15
CC(=NNC(=N)N)c1ccc2ccc3ccccc3c2c1.Cl,97,23,14
NC1=NC(c2ccccc2)(c2ccccc2)C(=O)N1CCCCc1ccccn1,94,56,10
O=[N+]([O-])c1cccc(C(Nc2ccccn2)c2ccc3cccnc3c2O)c1 (stereo not given),86,29,53
CCN(CCCN1CCCCC1)c1cc(C)nc(Nc2ccc(C)c(C)c2)n1.O=C(O)C(F)(F)F,100,60,30
CN(Cc1cccc(O)c1)C1CCN(c2cc(NC(=O)c3ccc(F)cc3)ccn2)CC1.O=C(O)C(F)(F)F,94,9,24
